# Where “and” joins values, the source holds several entries; their conditions need not be identical. Equal entries are not always repeated. Records with an inconclusive call do not appear. Calls of active or inactive are those of the source. The calls were made as follows, unless noted: active = hit-call score of the fitted dose curve at least 0.9, where 1 is the maximum; inconclusive = response in the unintended direction; inactive = score below 0.9.
# Legend:
# [1] = read-out: xenobiotic metabolism (CYP2C9), CYP2C9 (gene 1559); assay: CLD_CYP2C9_6hr: CellzDirect (CLD) Gene Expression Assay for xenobiotic metabolism (CYP2C9) at 6 hours (AID 2283664)
# Method in brief: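 Primary human hepatocytes dosed daily with test chemicals at multiple concentrations; harvested at 6 h. CYP2C9 mRNA induction measured by qNPA chemiluminescence. Gain of signal fitted against 0.2% DMSO vehicle; cytotoxicity annotated from phase-contrast morphology.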
# [2] = Tanguay_ZF_120hpf_TR_legacy: (Legacy) Oregon State University Tanguay Lab 120 Hour Post-fertilization zebrafish Assay for Touch Response (AID 2283667)
# Method in brief: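 Tropical 5D wild-type zebrafish embryos statically exposed to 120 hpf at 28°C, sealed and dark-covered, 0.64% DMSO final; touch response scored as present/absent by brightfield microscopy at 120 hpf. Trimethyltin chloride 5 uM positive control; dead embryos not scored.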
# [3] = read-out: sulfotransferase (SULT2A), SULT2A1 (gene 6822); assay: CLD_SULT2A_6hr: CellzDirect (CLD) Gene Expression Assay for sulfotransferase (SULT2A) at 6 hours (AID 2283669);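 also: hits raise transcript level above the DMSO vehicle baseline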
# Method in brief: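 Primary human hepatocytes from two donor preparations were dosed daily with chemicals or 0.2% DMSO and harvested at 6 h. Transcript induction read by qNPA chemiluminescence, fitted for gain of signal relative to DMSO; morphology-based cytotoxicity annotated.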
# [4] = CLD_ACTIN_24hr: CellzDirect (CLD) Gene Expression Assay for Baseline Control (Actin) at 24 hours (AID 2283670)
# Method in brief: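 Primary human hepatocytes dosed over multiple concentrations with 0.2% DMSO vehicle; actin mRNA measured at 24 h by qNPA chemiluminescence. Background control endpoint, fitted as gain of signal versus DMSO.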
# [5] = read-out: Cytochrome P450 (CYP24A1_1), CYP24A1 (gene 1591); assay: LTEA_HepaRG_CYP24A1_1: Life Technologies and Expression Analysis (LTEA) Assay for Cytochrome P450 (CYP24A1_1) using HepaRG (AID 2283671; active = hit-call score of the fitted dose curve at least 0.9, where 1 is the maximum; inactive = score below 0.9); settings: mRNA level, 48 h; actives raise or lower the signal
# Method in brief: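 Differentiated human HepaRG cells in serum-free induction medium, exposed 48 h in duplicate to eight half-log concentrations from 100 uM top, 0.5% DMSO. Transcript measured by TaqMan qRT-PCR, normalised to ACTB, GAPDH, POLR2A; bidirectional fitting versus DMSO.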
# [6] = read-out: Cytochrome P450 2B6 (Homo sapiens) (UniProt P20813); assay: CLD_CYP2B6_6hr: CellzDirect (CLD) Gene Expression Assay for xenobiotic metabolism (CYP2B6) at 6 hours (AID 2283677);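 also: actives raise CYP2B6 transcript above DMSO baseline so AC50 marks an inducer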
# Method in brief: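 Primary human hepatocytes dosed with chemicals at multiple concentrations, vehicle 0.2% DMSO; CYP2B6 mRNA induction measured 6 h after dosing by quantitative nuclease protection assay with chemiluminescence, gain of signal fitted relative to DMSO.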
# [7] = CLD_ACTIN_6hr: CellzDirect (CLD) Gene Expression Assay for Baseline Control (Actin) at 6 hours (AID 2283676);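 also: active means increased actin mRNA relative to DMSO vehicle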
# Method in brief: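 Primary human hepatocytes dosed with fresh chemical solutions (vehicle 0.2% DMSO), harvested at 6 h. Actin mRNA quantified by quantitative nuclease protection assay with chemiluminescent read-out, as background control relative to DMSO.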
# [8] = CCTE_Simmons_CellTiterGLO_HEK293T: Viability Assessment in CCTE's Assays for Thyroperoxidase (TPO) Inhibition, Simmons Lab (AID 2283665);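 as to AC50: cells exposed to compound for 24 h before readout; actives reduce ATP signal below DMSO vehicle meaning cytotoxicity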
# Method in brief: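 Cytotoxicity counter-screen: human HEK293T cells in low-serum (1% FBS) medium receive test chemical, 5 nM to 87.5 uM final, for 24 h; ATP is quantified by luciferase luminescence.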
# [9] = read-out: xenobiotic metabolism (CYP1A1), CYP1A1 (gene 1543); assay: CLD_CYP1A1_24hr: CellzDirect (CLD) Gene Expression Assay for xenobiotic metabolism (CYP1A1) at 24 hours (AID 2283673);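 also: CYP1A1 mRNA level by quantitative nuclease protection with chemiluminescence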
# Method in brief: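 Primary human hepatocytes dosed daily with fresh solutions in 0.2% DMSO vehicle. mRNA measured at 24 h by quantitative nuclease protection assay with chemiluminescence; gain-of-signal fit versus DMSO, with morphology-based cytotoxicity flags.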
# [10] = read-out: glucuronosyltransferase (UGT1A1), UGT1A1 (gene 54658); assay: CLD_UGT1A1_6hr: CellzDirect (CLD) Gene Expression Assay for glucuronosyltransferase (UGT1A1) at 6 hours (AID 2283672)
# Method in brief: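 Primary human hepatocytes from two donor preparations, dosed with fresh solutions in 0.2% DMSO, harvested at 6 h. UGT1A1 mRNA measured by qNPA chemiluminescence; induction fitted upward versus DMSO.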
compound,measurement,setting,value
Cc1[nH]c(=O)n(C(C)(C)C)c(=O)c1Cl,outcome,[1],inactive
same,AC50,[2],7.93 nM (active)
same,outcome,[3],inactive
same,outcome,[4],inactive
same,outcome,[5],inactive
same,outcome,[6],inactive
O=C(O)CCCOc1ccc(Cl)cc1Cl,outcome,[1],inactive
same,outcome,[2],inactive
same,outcome,[3],inactive
same,outcome,[4],inactive
same,outcome,[7],inactive
same,outcome,[6],inactive
CCc1ccc(C(=O)NN(C(=O)c2cc(C)cc(C)c2)C(C)(C)C)cc1,outcome,[1],inactive
same,outcome,[2],inactive
same,outcome,[3],inactive
same,AC50,[6],2.09 µM (active)
Oc1cc(Cl)ccc1Oc1ccc(Cl)cc1Cl,outcome,[1],inactive
same,AC50,[8],13.1 µM (active) [middle of 4 runs]
same,outcome,[2],inactive
same,outcome,[4],inactive
same,outcome,[6],inactive
CCCN(CCOc1c(Cl)cc(Cl)cc1Cl)C(=O)n1ccnc1,outcome,[1],inactive
same,AC50,[8],89.5 µM (active)
same,outcome,[2],inactive
same,outcome,[3],inactive
same,outcome,[5],inactive
same,outcome,[7],inactive
same,AC50,[6],0.702 µM (active)
OCCOc1ccccc1,outcome,[1],inactive
same,outcome,[7],inactive
same,outcome,[6],inactive
COC(=O)c1ccccc1S(=O)(=O)NC(=O)N(C)c1nc(C)nc(OC)n1,outcome,[1],inactive
same,outcome,[3],inactive
same,outcome,[4],inactive
same,outcome,[9],inactive
same,outcome,[6],inactive
C[C@H]1[C@H](c2ccc(Cl)cc2)SC(=O)N1C(=O)NC1CCCCC1,outcome,[1],inactive
same,outcome,[2],inactive
same,outcome,[3],inactive
same,outcome,[7],inactive
same,AC50,[6],3.09 µM (active)
CC1(c2ccc(Oc3ccccc3)cc2)OC(=O)N(Nc2ccccc2)C1=O (stereo not drawn),outcome,[1],inactive
same,AC50,[8],20.2 µM (active)
same,outcome,[2],inactive
same,outcome,[3],inactive
same,outcome,[4],inactive
same,outcome,[7],inactive
same,AC50,[6],1.88 µM (active)
O=C(O)COc1ccc(Cl)cc1Cl,outcome,[1],inactive
same,outcome,[2],inactive
same,outcome,[4],inactive
same,outcome,[7],inactive
same,AC50,[6],0.0448 µM (active)
COc1cc(OC)nc(NC(=O)NS(=O)(=O)c2cc(NC=O)ccc2C(=O)N(C)C)n1,outcome,[1],inactive
same,outcome,[3],inactive
same,outcome,[4],inactive
same,outcome,[7],inactive
same,outcome,[6],inactive
Cc1cc(C)nc(NC(=O)NS(=O)(=O)c2ccccc2C(=O)OC2COC2)n1,outcome,[1],inactive
same,outcome,[3],inactive
same,outcome,[4],inactive
same,AC50,[9],5.65 µM (active)
same,outcome,[7],inactive
same,outcome,[6],inactive
N#CN,outcome,[8],inactive
same,outcome,[2],inactive
same,outcome,[3],inactive
same,outcome,[4],inactive
same,outcome,[7],inactive
O=C(NC(=O)c1c(F)cccc1F)Nc1ccc(OC(F)(F)C(F)OC(F)(F)F)c(Cl)c1 (stereo not drawn),outcome,[1],inactive
same,outcome,[2],inactive
same,outcome,[3],inactive
same,outcome,[4],inactive
same,outcome,[9],inactive
same,outcome,[7],inactive
same,outcome,[6],inactive
COC(=O)c1ccccc1CS(=O)(=O)NC(=O)Nc1nc(OC)cc(OC)n1,outcome,[1],inactive
same,outcome,[3],inactive
same,outcome,[7],inactive
COP(=S)(OC)Oc1ccc([N+](=O)[O-])cc1,outcome,[8],inactive
same,outcome,[2],inactive
same,outcome,[3],inactive
same,AC50,[6],0.916 µM (active)
CNC(=O)CSP(=S)(OC)OC,outcome,[1],inactive
same,outcome,[8],inactive
same,outcome,[2],inactive
same,outcome,[4],inactive
same,outcome,[7],inactive
same,AC50,[6],3.11 µM (active)
CCC(C)(NC(=O)c1cc(Cl)c(C)c(Cl)c1)C(=O)CCl (stereo not drawn),outcome,[1],inactive
same,AC50,[2],57800 nM (active)
same,outcome,[3],inactive
same,outcome,[7],inactive
same,AC50,[6],3.17 µM (active)
CNC(=O)Oc1cccc(N=CN(C)C)c1,outcome,[8],inactive
same,outcome,[2],inactive
same,outcome,[3],inactive
same,outcome,[4],inactive
same,outcome,[7],inactive
same,outcome,[6],inactive
O=S(=O)(O)C(F)(F)C(F)(F)C(F)(F)C(F)(F)C(F)(F)C(F)(F)C(F)(F)C(F)(F)F,AC50,[8],64.1 µM (active) and 57.1 µM (active)
same,AC50,[2],9.61 µM (active) and 16.3 µM (active) and 13.3 µM (active)
same,outcome,[3],inactive
same,outcome,[7],inactive
same,outcome,[6],inactive
CN1CSC(=S)N(C)C1,outcome,[8],inactive
same,outcome,[2],inactive
same,outcome,[3],inactive
same,outcome,[4],inactive
same,outcome,[5],inactive
same,outcome,[10],inactive
same,outcome,[6],inactive
[2H]C1([2H])[n+]2ccccc2-c2cccc[n+]2C1([2H])[2H],outcome,[1],inactive
same,outcome,[4],inactive
same,outcome,[7],inactive
CNC(=O)Oc1ccccc1OC(C)C,outcome,[1],inactive
same,outcome,[2],inactive
same,outcome,[3],inactive
same,outcome,[4],inactive
same,outcome,[7],inactive
same,AC50,[6],3.21 µM (active)
CNC(=O)/C=C(\C)OP(=O)(OC)OC,outcome,[8],inactive
same,outcome,[2],inactive
same,outcome,[3],inactive
same,outcome,[6],inactive
O=[N+]([O-])/N=C1\NCCN1Cc1ccc(Cl)nc1,outcome,[1],inactive
same,outcome,[2],inactive
same,outcome,[3],inactive
same,outcome,[4],inactive
same,outcome,[6],inactive
O=C(Nc1ccccc1)Nc1cnns1,outcome,[8],inactive
same,outcome,[2],inactive
same,outcome,[3],inactive
same,outcome,[7],inactive
Clc1ccccc1-c1nnc(-c2ccccc2Cl)nn1,outcome,[10],inactive
CCN(CC)C(=O)SCc1ccc(Cl)cc1,outcome,[10],inactive
COc1nn(CSP(=S)(OC)OC)c(=O)s1,AC50,[9],4.39 µM (active)
COC(=O)c1ccccc1S(=O)(=O)NC(=O)Nc1nc(C)nc(OC)n1,outcome,[9],inactive
